# Laboratory results published in article PMC7862700, “An all-to-all approach to the identification of sequence-specific readers for epigenetic DNA modifications on cytosine”.
# Assays:
# Test in all cases: DAPPL (digital affinity profiling via proximity ligation, sequencing); 10 mM Tris-HCl pH 7.5, 50 mM NaCl, 1 mM DTT, 4% glycerol, room temperature, 30 min; GST-TFs on glutathione beads, 16-mer random dsDNA library, 0.1% formaldehyde crosslink after washing; high values mean tight binding
# Conditions in all cases: protein: recombinant; tags: N-terminal GST; dsDNA, one strand shown
# FLI1 = target: T1, FLI1 (Homo sapiens, UniProt Q01543 1-452)
# T1 sequence: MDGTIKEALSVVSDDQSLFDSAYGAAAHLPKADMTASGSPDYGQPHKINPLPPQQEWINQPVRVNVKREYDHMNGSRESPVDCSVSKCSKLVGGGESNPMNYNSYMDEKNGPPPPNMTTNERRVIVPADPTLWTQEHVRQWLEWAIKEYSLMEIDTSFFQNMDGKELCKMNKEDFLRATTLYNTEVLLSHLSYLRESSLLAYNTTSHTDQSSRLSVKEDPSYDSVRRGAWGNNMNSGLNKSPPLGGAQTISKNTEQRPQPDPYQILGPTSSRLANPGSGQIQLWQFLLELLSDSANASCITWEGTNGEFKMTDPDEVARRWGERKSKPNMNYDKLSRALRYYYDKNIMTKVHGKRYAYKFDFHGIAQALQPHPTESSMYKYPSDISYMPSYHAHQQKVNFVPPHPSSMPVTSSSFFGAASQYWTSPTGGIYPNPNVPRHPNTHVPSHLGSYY
# Summary of the method: (§1)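 Binding signal is each hexamer's read frequency for a factor divided by its frequency in the tag-only sample. The factors were GST-fused human transcription factors from yeast, captured on glutathione beads, DNA-barcoded and pooled with that sample. Pools were incubated with 200 nmole of a random double-stranded 16-mer DNA library in Tris/NaCl/DTT/glycerol buffer at room temperature for 30 min, then washed, crosslinked with 0.1% formaldehyde, proximity-ligated with BsaI/T4 ligase (1 h, 37 °C), PCR-amplified and sequenced on an Illumina NextSeq500.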
# ELK1 = target: T2, ELK1 (Homo sapiens, UniProt P19419 1-428)
# T2 sequence: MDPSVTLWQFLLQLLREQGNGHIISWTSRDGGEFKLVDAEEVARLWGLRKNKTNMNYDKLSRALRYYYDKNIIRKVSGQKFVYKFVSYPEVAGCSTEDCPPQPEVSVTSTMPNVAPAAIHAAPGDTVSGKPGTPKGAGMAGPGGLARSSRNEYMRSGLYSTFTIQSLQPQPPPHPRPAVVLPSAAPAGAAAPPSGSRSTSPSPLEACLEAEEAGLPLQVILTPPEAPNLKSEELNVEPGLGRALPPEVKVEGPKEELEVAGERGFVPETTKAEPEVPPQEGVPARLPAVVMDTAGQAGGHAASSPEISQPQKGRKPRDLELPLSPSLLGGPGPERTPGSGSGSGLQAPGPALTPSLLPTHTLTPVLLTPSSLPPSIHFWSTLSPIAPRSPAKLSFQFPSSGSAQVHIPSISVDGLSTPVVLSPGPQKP
# Summary of the method: as §1
# GABPA = target: T3, GABPA (Homo sapiens, UniProt Q06546 1-454)
# T3 sequence: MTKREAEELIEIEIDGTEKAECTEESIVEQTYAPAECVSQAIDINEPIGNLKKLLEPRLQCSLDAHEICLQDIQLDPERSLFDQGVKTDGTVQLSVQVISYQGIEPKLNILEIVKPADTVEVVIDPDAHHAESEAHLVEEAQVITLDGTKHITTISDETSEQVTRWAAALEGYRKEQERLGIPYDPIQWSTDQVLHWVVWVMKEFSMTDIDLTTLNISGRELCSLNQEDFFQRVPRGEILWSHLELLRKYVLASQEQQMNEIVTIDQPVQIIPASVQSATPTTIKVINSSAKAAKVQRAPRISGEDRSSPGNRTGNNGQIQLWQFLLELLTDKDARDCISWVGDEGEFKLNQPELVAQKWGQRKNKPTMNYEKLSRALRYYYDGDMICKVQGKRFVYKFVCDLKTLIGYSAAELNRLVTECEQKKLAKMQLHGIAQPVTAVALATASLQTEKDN
# Summary of the method: as §1
# ERG = target: T4, ERG (Homo sapiens, UniProt P11308 1-479)
# T4 sequence: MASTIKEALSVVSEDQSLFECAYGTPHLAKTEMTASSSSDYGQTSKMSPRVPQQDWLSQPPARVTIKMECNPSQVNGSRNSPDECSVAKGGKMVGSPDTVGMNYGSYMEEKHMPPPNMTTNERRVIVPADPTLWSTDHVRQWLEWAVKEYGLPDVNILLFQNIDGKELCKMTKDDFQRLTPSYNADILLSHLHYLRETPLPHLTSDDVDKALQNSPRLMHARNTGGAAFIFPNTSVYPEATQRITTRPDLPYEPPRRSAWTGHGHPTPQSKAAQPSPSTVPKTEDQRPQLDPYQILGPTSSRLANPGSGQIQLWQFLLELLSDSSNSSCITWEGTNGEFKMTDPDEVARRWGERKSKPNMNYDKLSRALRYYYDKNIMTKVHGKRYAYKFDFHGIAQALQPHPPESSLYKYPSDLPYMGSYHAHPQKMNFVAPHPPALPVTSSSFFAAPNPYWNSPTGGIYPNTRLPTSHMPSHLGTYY
# Summary of the method: as §1
# ELF1 = ELF1 (Homo sapiens, UniProt P32519 1-619)
# Sequence of ELF1 (P32519 whole entry): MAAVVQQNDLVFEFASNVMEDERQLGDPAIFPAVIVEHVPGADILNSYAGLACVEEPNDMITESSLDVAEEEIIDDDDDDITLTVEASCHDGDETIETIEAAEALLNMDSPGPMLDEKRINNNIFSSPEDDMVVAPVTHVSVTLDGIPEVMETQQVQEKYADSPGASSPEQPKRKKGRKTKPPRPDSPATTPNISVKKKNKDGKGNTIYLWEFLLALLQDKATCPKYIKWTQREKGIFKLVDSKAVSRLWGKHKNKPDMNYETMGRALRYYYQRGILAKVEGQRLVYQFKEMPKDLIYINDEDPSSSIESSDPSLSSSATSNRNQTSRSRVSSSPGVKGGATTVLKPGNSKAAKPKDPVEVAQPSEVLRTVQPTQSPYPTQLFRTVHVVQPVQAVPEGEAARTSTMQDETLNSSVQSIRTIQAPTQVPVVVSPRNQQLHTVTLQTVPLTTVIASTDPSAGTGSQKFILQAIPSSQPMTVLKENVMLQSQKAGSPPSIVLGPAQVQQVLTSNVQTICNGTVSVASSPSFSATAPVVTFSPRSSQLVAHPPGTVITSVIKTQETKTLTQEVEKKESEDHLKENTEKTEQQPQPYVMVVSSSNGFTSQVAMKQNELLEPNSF
# Summary of the method: as §1
# EHF = target: T5, EHF (Homo sapiens, UniProt Q9NZC4 1-300)
# T5 sequence: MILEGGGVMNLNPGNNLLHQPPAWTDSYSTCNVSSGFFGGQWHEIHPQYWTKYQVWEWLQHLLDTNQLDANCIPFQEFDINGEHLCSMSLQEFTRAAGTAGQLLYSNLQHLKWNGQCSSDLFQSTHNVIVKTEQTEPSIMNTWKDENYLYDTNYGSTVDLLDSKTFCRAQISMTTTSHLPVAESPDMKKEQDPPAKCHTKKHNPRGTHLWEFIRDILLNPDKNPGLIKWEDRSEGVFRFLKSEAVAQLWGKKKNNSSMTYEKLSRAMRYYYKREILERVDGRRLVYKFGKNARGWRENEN
# Summary of the method: as §1
# SPI1 = SPI1 (Homo sapiens, UniProt P17947 1-270)
# Summary of the method: as §1
# SPIB = SPIB (Homo sapiens, UniProt Q01892 1-262)
# Sequence of SPIB (Q01892 whole entry): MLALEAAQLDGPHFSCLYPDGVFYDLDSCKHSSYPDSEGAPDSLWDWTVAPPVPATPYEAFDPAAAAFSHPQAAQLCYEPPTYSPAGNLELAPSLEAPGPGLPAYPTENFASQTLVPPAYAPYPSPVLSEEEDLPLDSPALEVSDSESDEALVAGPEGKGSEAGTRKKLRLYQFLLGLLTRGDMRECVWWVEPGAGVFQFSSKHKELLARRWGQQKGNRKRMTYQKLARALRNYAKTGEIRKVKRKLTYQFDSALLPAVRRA
# Summary of the method: as §1
# ELK3 = target: T6, ELK3 (Homo sapiens, UniProt P41970 1-407)
# T6 sequence: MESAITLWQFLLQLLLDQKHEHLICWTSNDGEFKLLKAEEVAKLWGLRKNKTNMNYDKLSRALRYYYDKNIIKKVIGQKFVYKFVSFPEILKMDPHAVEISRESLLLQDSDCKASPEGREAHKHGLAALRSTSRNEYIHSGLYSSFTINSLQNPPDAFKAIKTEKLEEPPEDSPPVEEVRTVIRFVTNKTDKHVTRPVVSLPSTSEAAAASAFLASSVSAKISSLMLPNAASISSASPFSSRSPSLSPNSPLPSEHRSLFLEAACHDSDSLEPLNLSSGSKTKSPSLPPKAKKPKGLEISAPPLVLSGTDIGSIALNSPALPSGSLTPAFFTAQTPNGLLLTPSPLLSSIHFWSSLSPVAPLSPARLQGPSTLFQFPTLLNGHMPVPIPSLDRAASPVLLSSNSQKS
# Summary of the method: as §1
Sequence,binding signal (FLI1),binding signal (ELK1),binding signal (GABPA),binding signal (ERG),binding signal (ELF1),binding signal (EHF),binding signal (SPI1),binding signal (SPIB),binding signal (ELK3)
AGATTT,"1.12 fold enrichment (6-mer frequency, TF over GST control)","1.14 fold enrichment (6-mer frequency, TF over GST control)","1.08 fold enrichment (6-mer frequency, TF over GST control)","1.21 fold enrichment (6-mer frequency, TF over GST control)","1.11 fold enrichment (6-mer frequency, TF over GST control)","1.2 fold enrichment (6-mer frequency, TF over GST control)","1.13 fold enrichment (6-mer frequency, TF over GST control)","1.09 fold enrichment (6-mer frequency, TF over GST control)","1.01 fold enrichment (6-mer frequency, TF over GST control)"
ACCTCT,"1.32 fold enrichment (6-mer frequency, TF over GST control)","1.37 fold enrichment (6-mer frequency, TF over GST control)","1.41 fold enrichment (6-mer frequency, TF over GST control)","1.41 fold enrichment (6-mer frequency, TF over GST control)","1.47 fold enrichment (6-mer frequency, TF over GST control)","1.37 fold enrichment (6-mer frequency, TF over GST control)","1.29 fold enrichment (6-mer frequency, TF over GST control)","1.24 fold enrichment (6-mer frequency, TF over GST control)","1.36 fold enrichment (6-mer frequency, TF over GST control)"
TACGAT,"1.14 fold enrichment (6-mer frequency, TF over GST control)","1.09 fold enrichment (6-mer frequency, TF over GST control)","1.17 fold enrichment (6-mer frequency, TF over GST control)","1.11 fold enrichment (6-mer frequency, TF over GST control)","1.11 fold enrichment (6-mer frequency, TF over GST control)","1.03 fold enrichment (6-mer frequency, TF over GST control)","1.09 fold enrichment (6-mer frequency, TF over GST control)","1.14 fold enrichment (6-mer frequency, TF over GST control)","1.09 fold enrichment (6-mer frequency, TF over GST control)"
TCTCTG,"1.67 fold enrichment (6-mer frequency, TF over GST control)","1.67 fold enrichment (6-mer frequency, TF over GST control)","1.47 fold enrichment (6-mer frequency, TF over GST control)","1.56 fold enrichment (6-mer frequency, TF over GST control)","1.66 fold enrichment (6-mer frequency, TF over GST control)","1.62 fold enrichment (6-mer frequency, TF over GST control)","1.52 fold enrichment (6-mer frequency, TF over GST control)","1.5 fold enrichment (6-mer frequency, TF over GST control)","1.52 fold enrichment (6-mer frequency, TF over GST control)"
AAACTA,"1.17 fold enrichment (6-mer frequency, TF over GST control)","1.23 fold enrichment (6-mer frequency, TF over GST control)","1.23 fold enrichment (6-mer frequency, TF over GST control)","1.23 fold enrichment (6-mer frequency, TF over GST control)","1.27 fold enrichment (6-mer frequency, TF over GST control)","1.32 fold enrichment (6-mer frequency, TF over GST control)","1.22 fold enrichment (6-mer frequency, TF over GST control)","1.22 fold enrichment (6-mer frequency, TF over GST control)","1.34 fold enrichment (6-mer frequency, TF over GST control)"
TCACCT,"1.25 fold enrichment (6-mer frequency, TF over GST control)","1.31 fold enrichment (6-mer frequency, TF over GST control)","1.27 fold enrichment (6-mer frequency, TF over GST control)","1.23 fold enrichment (6-mer frequency, TF over GST control)","1.2 fold enrichment (6-mer frequency, TF over GST control)","1.21 fold enrichment (6-mer frequency, TF over GST control)","1.21 fold enrichment (6-mer frequency, TF over GST control)","1.13 fold enrichment (6-mer frequency, TF over GST control)","1.22 fold enrichment (6-mer frequency, TF over GST control)"
CTTCCC,"2.11 fold enrichment (6-mer frequency, TF over GST control)","2.06 fold enrichment (6-mer frequency, TF over GST control)","2.07 fold enrichment (6-mer frequency, TF over GST control)","2.19 fold enrichment (6-mer frequency, TF over GST control)","2.29 fold enrichment (6-mer frequency, TF over GST control)","2.4 fold enrichment (6-mer frequency, TF over GST control)","3.35 fold enrichment (6-mer frequency, TF over GST control)","2.45 fold enrichment (6-mer frequency, TF over GST control)","2.08 fold enrichment (6-mer frequency, TF over GST control)"
GTATTT,"1.47 fold enrichment (6-mer frequency, TF over GST control)","1.61 fold enrichment (6-mer frequency, TF over GST control)","1.48 fold enrichment (6-mer frequency, TF over GST control)","1.67 fold enrichment (6-mer frequency, TF over GST control)","1.53 fold enrichment (6-mer frequency, TF over GST control)","1.6 fold enrichment (6-mer frequency, TF over GST control)","1.55 fold enrichment (6-mer frequency, TF over GST control)","1.61 fold enrichment (6-mer frequency, TF over GST control)","1.75 fold enrichment (6-mer frequency, TF over GST control)"
